Data: PubChem BioAssay (NCI)
The panel holds about 83,000 compounds, 20% with a hit somewhere; the sample as a whole holds those more often.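 How to read the values: 0–100, growth inhibition (40 = 60% inhibited); 0, no net growth; -100 to 0, cell death (-40 = 40% of starting cells died; -100 = all dead).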 A number with no mark means an inactive call. Active and inactive are the calls of the source. How the source made its calls: active means growth percent below 10; inactive means the rest.

Legend:
Experiment in all cases: NCI-60 one-dose screen, 48 h (100 = growth as untreated, 0 = no growth, -100 = all killed)
Details in all cases: 10 µM
T-47D breast = tested on: T-47D breast
BT-549 breast = tested on: BT-549 breast
MDA-MB-435 melanoma = tested on: MDA-MB-435 melanoma
SW-620 colon = tested on: SW-620 colon
MCF7 breast = tested on: MCF7 breast
HCT-116 colon = tested on: HCT-116 colon
HCC-2998 colon = tested on: HCC-2998 colon
KM12 colon = tested on: KM12 colon
MDA-MB-468 breast = tested on: MDA-MB-468 breast

Row | SMILES | growth (T-47D breast) | growth (BT-549 breast) | growth (MDA-MB-435 melanoma) | growth (SW-620 colon) | growth (MCF7 breast) | growth (HCT-116 colon) | growth (HCC-2998 colon) | growth (KM12 colon) | growth (MDA-MB-468 breast)
1 | Nc1n[nH]c2cccc(C#Cc3cccc(NC(=O)Nc4cc(C(F)(F)F)cc(C(F)(F)F)c4)c3)c12 | -11.3% (active) | -66.8% (active) | -76.7% (active) | -75.7% (active) | -37.2% (active) | 2.34% (active) | -95.3% (active) | -61.5% (active) | -59.7% (active)
2 | O=C(CSc1nnc(-c2c[nH]c3ccccc23)n1-c1ccccc1)Nc1ccc(C(=O)/C=C/c2ccc(Cl)cc2)cc1 | 40.3% | 93.5% | 64.1% | 90.4% | 6.09% (active) | -37.3% (active) | 78% | 64.5% | 65.9%
3 | Nc1nc(Nc2ccc(Cl)cc2)nn1Cc1cccc(Br)c1 | 19.3% | 34.2% | 36.7% | 61.9% | 18.2% | 35.2% | 5.71% (active) | 16.7% | 28.1%
4 | OCCNc1oc(-c2ccccc2)nc1[P+](c1ccccc1)(c1ccccc1)c1ccccc1 | 4.49% (active) | -27.9% (active) | 4.92% (active) | 13.5% | 2.37% (active) | 7.76% (active) | 9.06% (active) | -35.9% (active) | -43.2% (active)
5 | CC(=O)Nc1ccc(-c2cn(-c3cccc(C(=O)Nc4ccc(Cl)c(C(F)(F)F)c4)c3)nn2)cn1 | 16.3% | -52.7% (active) | -70.6% (active) | -75.5% (active) | -48.3% (active) | -53.9% (active) | -36.1% (active) | -3.58% (active) | -68.5% (active)
6 | CCCCCc1ccc(S(=O)(=O)N(C(C)=O)c2cc(-c3csc(N(C)C(C)=O)n3)ccc2N2CCN(C)CC2)cc1 | 30.4% | 73.9% | -97.4% (active) | -77.9% (active) | -73.1% (active) | -87.8% (active) | -67.8% (active) | 15.7% | 20.9%
7 | Cn1cc(/C=N/Nc2ccnc3cc(Cl)ccc23)c2ccccc21 | -60.9% (active) | -64.6% (active) | -83.5% (active) | -62.8% (active) | -78.4% (active) | -46.5% (active) | -87.8% (active) | -94.3% (active) | -83.5% (active)
8 | O=C1Nc2ccc(F)cc2/C1=C/c1cccc(OCc2ccccn2)c1 | 45% | 24.1% | -9.87% (active) | -0.341% (active) | 3.16% (active) | 1.75% (active) | 74.1% | 15.4% | -5.96% (active)
9 | O=C(Cn1cc(CSc2nnc3oc4ccccc4n23)nn1)Nc1cccc(Cl)c1 | 45.2% | 83.1% | 74.4% | 103% | 49% | 71.8% | 84.7% | 70.6% | 37.7%
10 | Cc1ccc(CNC(=O)Cc2ccc3c(c2)CN(C2CCC(=O)NC2=O)C3=O)cc1 (configuration not stated) | -4% (active) | -46.4% (active) | 13.7% | 4.15% (active) | 15.1% | 65.2% | -23.5% (active) | 1.17% (active) | -50.8% (active)
11 | CC(=C(c1ccc(OCCCN(C)C)cc1)c1ccc(OCCCN(C)C)cc1)c1ccccc1 | -84.9% (active) | -69% (active) | -98.1% (active) | -44.9% (active) | -82.2% (active) | -10.4% (active) | -94.8% (active) | -93% (active) | -93.9% (active)
12 | COc1ccc2[nH]c(=O)c(CSc3nccc(-c4ccc(Cl)cc4)n3)cc2c1 | -8.11% (active) | 30.6% | 55% | 45.4% | 7.81% (active) | -30.5% (active) | 48.3% | 31.7% | -28.5% (active)
13 | C=C1CCC2C3(C)COC(c4cccc(F)c4)OC3CCC2(C)C1CC(O)C1=CCOC1=O (configuration not stated) | 37.9% | -4.37% (active) | 57.7% | 6.42% (active) | 14.2% | -7.46% (active) | 63.1% | 59.6% | 52.1%
14 | CN1CCN(Cc2ccc(NC(=O)c3cncc(C#Cc4cnc5ccc(N[C@H]6CCOC6)nn45)c3)cc2C(F)(F)F)CC1 | -64.7% (active) | -67.7% (active) | -79.6% (active) | -69.8% (active) | -84.4% (active) | -62.6% (active) | -96.4% (active) | -89.7% (active) | -94% (active)
15 | CCCCCCCCCCCCCCCCCCCC(=O)NCCc1c[nH]c2ccc(O)cc12 | 103% | 32.3% | 112% | 112% | 84.9% | 83.3% | 114% | 88.5% | 128%
16 | Cc1ccc(-c2nc(Nc3ccc(S(N)(=O)=O)cc3)c3ccccc3n2)cc1 | 40.5% | 75.7% | 57% | 32.2% | 26.7% | 34.7% | -9.82% (active) | 0.051% (active) | 44.2%
17 | CCOC(=O)c1c(CSc2ccccc2)n(C)c2cc(CN(C)C)c(O)c(CN(C)C)c12 | 50.2% | 63.7% | 54% | 23.1% | 3.06% (active) | 10.9% | 12.1% | 40.4% | -4.94% (active)
18 | O=C(CNc1nc(-c2ccccc2)cs1)Nc1cccc([N+](=O)[O-])c1 | -49.9% (active) | -73.1% (active) | -77.9% (active) | -66.7% (active) | -81.6% (active) | -34.2% (active) | -99.8% (active) | -44% (active) | -90.6% (active)
19 | O=C(Nc1ccc(F)c(Cl)c1)c1cc(-c2ccc(F)cc2F)ccc1O | -6.69% (active) | -37.6% (active) | 0.745% (active) | 6.07% (active) | -16.1% (active) | 9.19% (active) | 4.97% (active) | -16% (active) | -44.4% (active)
20 | NS(=O)(=O)c1ccc(NC(=O)CSc2ccc(-c3ccc(Cl)cc3)nn2)c(Br)c1 | 41.6% | 26.8% | 84.8% | 82.8% | 26.8% | 26.6% | 58.2% | 64.6% | -3.52% (active)
21 | COc1cc2c3c(n(CCCNCCO)c(=O)c2cc1OC)-c1nc2c(cc1C3=O)OCO2 | 1.91% (active) | 25.3% | 45.2% | 20.2% | -11.4% (active) | -49.8% (active) | 11.6% | 40.4% | -58.8% (active)
22 | CC1=C(c2cc(-c3ccc(Cl)cc3)c(C#N)c(N)n2)C(c2ccccc2)NC(=S)N1 (configuration not stated) | 54.5% | 42.1% | 25.3% | 45.7% | 31.6% | -18.8% (active) | 83.3% | 49.5% | 35%
23 | CCCCCCCCCCCCCCCCCCCC(=O)NCCc1c[nH]c2ccc(OC(=O)NOCCOCCOCCOCCOCCOCCOCCOCCOCCOCCOCCOCCOCCOCCOCCOCCOCCOCCOCCOCCOCCOCCOC)cc12 | -8.69% (active) | -12.7% (active) | 17.2% | 26.6% | -12.3% (active) | -21.7% (active) | -2.45% (active) | 14.9% | -14.7% (active)
24 | COc1ccc(NC(=O)CSc2nnc(-c3ccc4nc(-c5ccc(Cl)cc5)[nH]c4c3)o2)cc1 | 96.7% | 29.9% | -7.51% (active) | 1.97% (active) | 17.1% | 23.2% | 111% | – | 90.8%
25 | C=C1CCC2C3(C)COC(c4c(F)cccc4F)OC3CCC2(C)C1CC(O)C1=CCOC1=O (configuration not stated) | 47.6% | -9.18% (active) | 40% | – | 19% | -31.2% (active) | 52.1% | 54.3% | 66.1%
26 | COC[C@@H](CC(C)C)N=C1N/C(=C\c2ccc3ncsc3c2)C(=O)N1C | -7.71% (active) | 7.17% (active) | 22.1% | 2.99% (active) | -23.3% (active) | 14.5% | 5.06% (active) | – | -5.24% (active)
27 | CCCCSc1nc(Nc2ccc(/C(C)=N/NC(N)=S)cc2)c(C#N)c(-c2ccc(OC)cc2)n1 | 67.2% | 42.9% | 59.3% | 97.2% | 49.2% | 38.2% | 94.5% | – | 87.7%
28 | COc1ccc(-c2nc(S(=O)(=O)c3ccccc3)c(S(C)(=O)=O)o2)cc1 | -64.5% (active) | 3.82% (active) | -60.2% (active) | -25.3% (active) | -57.5% (active) | 0.823% (active) | -26.8% (active) | – | -88.1% (active)
